Bioassay records (PubChem)
Most compounds without a hit are left out; they make up all but 4% or so of the library.
TWEAK-Fn14 inh: inhibitors of TWEAK-Fn14 signaling, primary screen, luciferase reporter cells, uHTS. TWEAK-stimulated Fn14 reporter cells, luciferase luminescence, 8 h. inhibition, % at 10 µM. 360,000 compounds, 2% hits. AID 1159606, 2016; in the data active = inhibition above about 50%
HIF-2a inh: HIF-2a reporter inhibitors, primary screen, luminescence, 786-0 RCC cells; 786-0 RCC cells HIF-2a reporter, luciferase luminescence, overnight; inhibition, % at 18.8 µM; 360,000 compounds, 0.72% hits;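 active = inhibition of the luminescence signal of 40% or more relative to plate controls, in a single-dose primary screen at 18.75 µM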
CF NFkB block: inhibitors of PAF-induced NF-kB signaling, primary screen, cell-based, GFP fluorescence, uHTS; KKLEB NF-kB-GFP reporter, GFP fluorescence overnight; inhibition, % at 5 µM; 360,000 compounds, 0.86% hits; AID 588850, 2011;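 active = at least 50% inhibition at 5 µM, scaled per plate between neutral and stimulator controls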;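 also: PAF is a Pseudomonas aeruginosa culture filtrate used as stimulus; plate controls were PAF-stimulated DMSO wells for no effect and unstimulated DMSO wells for full effect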
TROY signal inh: inhibitors of TROY-driven NF-kB signaling, primary screen, Q293 LMP1-TROYcd cells, NF-kB luciferase, uHTS; Q293 LMP1-TROYcd NF-kB luciferase reporter, 4 h; inhibition, % at 10 µM; AID 1347056, 2019; 360,000 compounds, 0.98% hits;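 active = compounds whose plate-normalised and pattern-corrected inhibition of the luciferase reporter signal at the single screening dose is 50% or more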
KKLEB tox: cytotoxicity in KKLEB CF airway cells, primary screen, cytotoxicity control for CF NF-kB inhibitor project, cell-based, uHTS, fluorescence assay plates; KKLEB CF airway cells viability, ATPlite luminescence, overnight; hits give low values; cells stimulated with P. aeruginosa culture filtrate; activity change (cytotoxicity), % at 5 µM; 360,000 compounds, 0.36% hits; AID 602141, 2011;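 active = corrected activity change at or below -50% at 5 µM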
Peg3 promoter: Peg3 promoter-driven luciferase inhibitors, primary screen, cell-based, HeLa, luciferase luminescence. AID 588405, 2011. inhibition, % at 20 µM. HeLa PEG-Prom luciferase reporter, overnight. 360,000 compounds, 1.7% hits;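 active = inhibition of at least 50% at 20 µM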
An asterisk follows results filed as active; . = no result shown.

SMILES	TWEAK-Fn14 inh	HIF-2a inh	CF NFkB block	TROY signal inh	KKLEB tox	Peg3 promoter
Cc1cc(C(=O)COC(=O)c2ccc(Cl)c(S(N)(=O)=O)c2)c(C)n1CC1CCCO1 (configuration not stated)	64*	-92	5	72*	-2	-197
CCOc1cc(CNC2CCCC2)cc(Cl)c1OCc1ccccc1	-13	20	-4	9	-4	57*
CCOc1ccccc1-n1c(SCC(=O)Nc2ccccc2C(=O)O)nc2ccccc2c1=O	92*	-22	-33	78*	-4	-55
CC1(C(=O)Nc2ccc3c(c2)OCCO3)CN(S(C)(=O)=O)CC(=O)N1CCc1ccc(O)cc1 (configuration not stated)	.	-8	.	.	.	.
CC[n+]1c(/C=C2\Sc3ccccc3N2C)ccc2cccc(C)c21	85*	79*	-248	64*	-18	114*
CCN(CC)c1ccc(/C=C(/C#N)c2nc3ccccc3[nH]2)c(OC(C)C)c1	76*	-144	-42	69*	-11	-68
CCN(C(=O)Cn1cnc2c1c(=O)n(C)c(=O)n2C)C1CCCCC1	12	12	-34	13	8	9
Cc1nc(-c2ccc(C(=O)Nc3cccc(F)c3)cc2)cs1	92*	-132	5	56*	-25	-87
c1ccc(CNc2nc(NCC3CC3)nc3cc(-c4ccccc4)sc23)cc1	-25	-78	-11	-74	-3	83*
CCOc1ccccc1-n1c(CN2CCN(C(=O)c3ccco3)CC2)nc2ccccc2c1=O	17	32	27	-34	-9	104*
CC1CCCCC1Nc1nc2ccc(Cl)cc2n2cnnc12 (configuration not stated)	-6	-12	12	-15	5	14
Nc1nnc2cc(Br)ccc2n1	-1	-21	28	-15	-24	3
CCn1cc(C(=O)NCc2cccc(F)c2)c(=O)c2cc(F)c(N3CCN(C(=O)c4ccco4)CC3)cc21	52*	18	4	42	-1	55*
Cc1nc2cc(-c3ccc(Cl)cc3)nn2c(NCCN(C)C)c1C	-52	-174	11	-20	-6	-24
Cn1c(=O)c([N+](=O)[O-])c(NC2CCS(=O)(=O)C2)c2ccccc21 (configuration not stated)	16	10	4	-4	3	11
COC(=O)CSc1ncccc1-c1nc2ccccc2[nH]1	-11	-37	1	-25	-2	-27
O=C(/C=C/c1cccnc1)c1ccc(O)cc1	27	-4	35	13	-5	7
COc1ccc2nc3oc(C(=O)NC4CCN(Cc5ccccc5)CC4)cc3cc2c1	53*	-34	4	-15	-2	-71
COc1cc(Br)c(/C=C/c2ccc3cccc(O)c3n2)cc1OC	-22	-11	13	8	-3	-47
O=C(NCCc1ccc(Cl)cc1)c1ccc(S(=O)(=O)N2CCCC2)cc1	-5	17	0	-3	-4	10
CCC1CSC(Nc2ccc(C(=O)/C=C/c3cccc(C)c3)cc2)=N1 (configuration not stated)	52*	-84	24	-11	-15	-29
CC[C@]12c3[nH]c4cc(CCC(=O)N(C)C)ccc4c3CCN1C(=O)[C@@H](CC(=O)NC/C=C(\C)CCC=C(C)C)C[C@@H]2C(=O)N1CCN(C(=O)C2CC2)CC1	19	-1	-42	-7	14	5
Cc1cc(C(=O)CSc2nc3ccccc3c(=O)[nH]2)c(C)n1CC1CCCO1 (configuration not stated)	60*	-226	-10	42	8	-292
O=C(Nc1cccc(S(=O)(=O)N2CCCC2)c1)c1ccco1	11	-8	4	10	4	18
CCC1C(c2ccccc2)N(C)C(c2ccccc2)CC1(O)c1ccccc1 (configuration not stated)	9	33	26	2	3	35
SMILES	TWEAK-Fn14 inh	HIF-2a inh	CF NFkB block	TROY signal inh	KKLEB tox	Peg3 promoter
N=c1c(S(=O)(=O)c2ccc(Cl)cc2)cc2c(=O)n3ccccc3nc2n1Cc1ccco1	53*	8	18	31	-18	36
CCOc1cc(CNc2ccc3c(c2)OCCO3)cc(Br)c1OCC(N)=O	88*	-3	-4	64*	1	-8
O=C1OCCC1Sc1nc2ccccc2c(=O)n1Cc1ccccc1 (configuration not stated)	-2	16	-1	12	4	-8
CC1(C(=O)NCCOc2ccccc2Cl)CC1(Cl)Cl (configuration not stated)	-4	-19	4	5	0	-8
O=C(Nc1cc(Cl)ccc1O)c1snnc1-c1ccccc1	9	-3	28	55*	-11	35
COc1cc(SC)ccc1C(=O)Nc1ccccn1	56*	-169	-4	-7	-40	-167
O=C1/C(=C\c2ccc(Cl)cc2)CCC1CNc1ccc(Cl)cc1 (configuration not stated)	11	0	-30	-19	30	89*
COc1ccc(N(C)S(=O)(=O)c2ccc3c(c2)NC(=O)CO3)c(OC)c1	-12	7	-5	-10	-2	0
COc1ccc(-c2n(Cc3ccccc3)c3ccccc3[n+]2Cc2ccccc2)cc1	38	19	48	50*	-32	48
CCC(C)NS(=O)(=O)c1ccc(NC(=O)C(Sc2ccccc2)c2ccccc2)cc1 (configuration not stated)	41	16	-2	41	18	46
Cc1ccc(C(=O)O)cc1N1C(=O)c2cccc3c([N+](=O)[O-])ccc(c23)C1=O	13	7	-27	-20	20	2
COCC(C)n1c(C)cc(C(=O)COC(=O)CNC(=O)c2ccccc2)c1C (configuration not stated)	-2	9	-11	22	-2	9
C[C@@H]1CN([C@H](C)CO)C(=O)c2cccc(NC(=O)Nc3ccc(F)cc3)c2O[C@H]1CN(C)C(=O)Nc1ccc(C(F)(F)F)cc1	-6	23	2	-7	-4	34
N#CC1(C#N)CC(C=O)=C(N)C1(C#N)CC(=O)C12CC3CC(CC(C3)C1)C2 (configuration not stated)	87*	27	82*	31	-55*	49
